TRPV1 ag = human TRPV1 agonism; Q8NER1; TRPV1-expressing cells, Fluo-8 calcium influx, agonist mode; activation, % at 8.33 µM; 0.19% of 320,000 active; AID 540275; in the data active = activation above about 80%; inconclusive = between about 30% and that limit; also: 0% is about no effect
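Cells expressing TRPV1 were dye-loaded with Fluo-8 and read kinetically: 10 s baseline, 3 min after compound (agonist portion), then 2 min after EC20 capsaicin (allosteric enhancer portion). Calcium-bound dye fluorescence at 480/520 nm.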
KCNH2 3.1 block = KCNH2 3.1 (human) potassium channel inhibition; 0.95% of 340,000 active; AID 720553; activity change, % (tested at about 1.8 µM); U2OS KCNH2 3.1, thallium flux FluxOr; active compounds read low;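 active = maximum activity change below -70%; inconclusive = maximum activity change from -70% to -50%; inactive = maximum activity change above -50%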;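 also: thallium influx rate constant from kinetic fluorescence after stimulation buffer; % is scaled to controls: 0 for no effect and ±100 for the full control effect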
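Channel expression came from 3.1 mutant virus (1.77 x 10^8 /mL) applied to suspended U2OS cells for 4 h. Flux was tracked with FluxOr dye plus Red40 quencher, and kinetic rate constants normalized to controls.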
TRPV1 PAM = enhances activation of the human vanilloid receptor TRPV1 | Q8NER1 | TRPV1-expressing cells, Fluo-8 calcium influx, capsaicin EC20 potentiation | potentiation, % at 8.33 µM | 0.02% of 320,000 active; in the data active = potentiation above about 80%; inconclusive = between about 30% and that limit; also: 0% is about no effect
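Cells expressing TRPV1 were dye-loaded with Fluo-8 and read kinetically: 10 s baseline, 3 min after compound (agonist portion), then 2 min after EC20 capsaicin (allosteric enhancer portion). Calcium-bound dye fluorescence at 480/520 nm.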
KCNH2 WT inh = blocks the wildtype human KCNH2 potassium channel. AID 720551. 0.37% of 340,000 active. Q12809. activity change, % at 1.84 µM. U2OS, BacMam KCNH2, thallium flux FluxOr; active compounds read low;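 active = maximum activity change below -70%; inconclusive = maximum activity change between -70% and -50%; inactive = maximum activity change above -50%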; also: % is scaled to controls: 0 for no effect and ±100 for the full control effect
Target sequence (Q12809 whole entry, looked up): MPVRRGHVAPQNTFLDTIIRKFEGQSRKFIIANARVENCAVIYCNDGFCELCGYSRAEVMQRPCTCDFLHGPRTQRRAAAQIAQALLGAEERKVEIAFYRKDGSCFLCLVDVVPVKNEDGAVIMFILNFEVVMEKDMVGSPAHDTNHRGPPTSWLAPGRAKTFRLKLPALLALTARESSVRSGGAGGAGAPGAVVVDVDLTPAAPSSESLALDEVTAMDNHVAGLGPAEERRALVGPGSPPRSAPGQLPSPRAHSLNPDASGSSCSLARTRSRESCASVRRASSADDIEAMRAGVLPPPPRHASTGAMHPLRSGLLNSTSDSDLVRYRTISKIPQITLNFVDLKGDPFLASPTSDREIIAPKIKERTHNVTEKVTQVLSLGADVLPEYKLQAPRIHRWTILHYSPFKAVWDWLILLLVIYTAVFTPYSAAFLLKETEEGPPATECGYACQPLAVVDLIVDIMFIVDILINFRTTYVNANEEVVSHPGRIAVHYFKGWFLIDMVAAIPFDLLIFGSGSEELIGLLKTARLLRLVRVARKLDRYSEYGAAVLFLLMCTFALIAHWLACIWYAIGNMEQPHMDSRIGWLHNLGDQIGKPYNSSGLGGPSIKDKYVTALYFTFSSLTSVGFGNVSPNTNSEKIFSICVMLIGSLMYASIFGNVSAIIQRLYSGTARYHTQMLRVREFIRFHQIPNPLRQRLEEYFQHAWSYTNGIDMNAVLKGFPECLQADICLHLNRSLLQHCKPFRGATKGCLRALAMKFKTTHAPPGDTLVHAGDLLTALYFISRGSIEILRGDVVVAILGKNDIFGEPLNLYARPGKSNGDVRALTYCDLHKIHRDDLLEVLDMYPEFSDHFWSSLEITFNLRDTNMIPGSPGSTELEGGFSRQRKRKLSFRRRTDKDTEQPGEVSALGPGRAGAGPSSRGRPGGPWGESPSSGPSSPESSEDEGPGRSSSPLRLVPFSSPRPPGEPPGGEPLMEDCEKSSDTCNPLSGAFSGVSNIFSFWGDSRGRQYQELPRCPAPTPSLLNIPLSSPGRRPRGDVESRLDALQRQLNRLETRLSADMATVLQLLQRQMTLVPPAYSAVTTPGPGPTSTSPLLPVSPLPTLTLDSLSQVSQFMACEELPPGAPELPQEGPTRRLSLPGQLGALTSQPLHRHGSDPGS
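U2OS cells were transduced with wild-type KCNH2 virus (2.03 x 10^8 / mL) for 4 h at room temperature, then cultured overnight at 37 C. Thallium flux was read with FluxOr dye. Rate constants were normalized to DMSO controls.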
p53 reactivation = mutant p53 re-activation in reporter cells | 0.063% of 320,000 active | H1299 p53-A138V BP100-luciferase reporter, luminescence, 24 h | AID 504706 | Potency, µM (doses to about 92.2 µM), without a hit: top-dose activity change, positive = activation, most hits filed as activators; active = well fitted activation curve with a large enough effect; inconclusive = small, poorly fitted or top-dose-only effect; inactive = no such curve, though single readings can be large or run the other way; also: potency is read from the fitted curve at half-maximal effect; % of control where 0% means no effect; nearly all actives have a fitted effect of over 45% in size
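p53-null H1299 cells stably carrying temperature-sensitive p53-A138V and a BP100-luciferase reporter were pinned with compounds (4-point, 1:5 series) and held 24 hrs at 37 deg C. Luminescence was read 10 min after detection reagent.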
ClpP mod = qHTS Assay for Activators of ClpP; Potency, µM (highest dose often 57.5 µM), for inactives: top-dose activity change, negative = active; ATP-dependent Clp protease proteolytic subunit (Bacillus subtilis (strain 168)), P80244; 1.9% of 340,000 active; purified B. subtilis ClpP, FRET peptide cleavage, 20 min; AID 651965, 2013; active = well fitted falling curve with a large enough effect; inconclusive = small, poorly fitted or top-dose-only effect; inactive = no such curve, though single readings can be large or run the other way; also: potency is read from the fitted curve at half-maximal effect; the source files actives as falling curves though it sought activators and does not explain the sign; nearly all actives have a fitted effect of over 65% in size
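FRET quenching reversal measured ClpP activation: 10 microg/mL B. subtilis ClpP at pH 8 with the FRET-FV decapeptide, read at 430 nm after 320 nm excitation. The 20-min minus 0-min signal was scaled between DMSO/no-enzyme wells and ADEP (5.8 microM final).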
The depositor's hits bear a star; u = inconclusive; x = no result shown. Only some compounds are listed: those with a hit (about 2.6% of all), similar ones and a draw of the others.

SMILES | TRPV1 ag | KCNH2 3.1 block | TRPV1 PAM | KCNH2 WT inh | p53 reactivation | ClpP mod
COc1cccc(CC2(CO)CCCN(Cc3ccccc3Cl)C2)c1 (stereo not drawn) | 24 | 3 | -12 | 43 | x | -1%
CCc1ccc(-c2cn3c(n2)sc2cc(C(=O)NCCC4=CCCCC4)ccc23)cc1 | x | x | x | x | x | 25µM*
COc1cc2c(c3ccccc13)CCCC2=O | x | -1 | x | 4 | x | 28µM*
COc1ccc(O)c(-c2[nH]ncc2C(=O)c2cccc(C)c2)c1 | 4 | -109* | -7 | 26 | -3% | 1%
C(=Nc1ccc(/C=C/c2ccnc3ccccc23)cc1)c1cccs1 | x | x | x | x | x | -3%
CCc1cccc(-n2c(=O)c3cccnc3n2CC(=O)Nc2c(C)cc(C)cc2C)c1 | x | x | x | x | x | 4%
COc1ccc(NS(=O)(=O)c2cccc(C(=O)NCC(c3ccc(OC)cc3)N3CCCCC3)c2)cc1 (stereo not drawn) | x | -37 | x | 47 | x | -4%
O=C(CN1CCCCCC1)NCc1ccccc1 | 1 | -4 | -23 | 4 | 13% | x
Cc1ccc2c(c1)c1c(n2CC(O)CNC(CO)(CO)CO)CCCC1 (stereo not drawn) | -1 | 4 | u | 20 | -7% | 5%
CCc1ccc2oc(C(=O)Nc3nc(-c4ccccc4)ns3)c(C)c2c1 | x | x | x | x | x | 25µM*
COc1ccc(CN(C)C(=O)c2ccccc2Sc2ccccc2C#N)cc1OC | 5 | -3 | 0 | 23 | -31% | 0%
COc1ccc(CNC(=O)C2CCN(S(=O)(=O)c3ccc(F)cc3)CC2)cc1 | x | x | x | x | x | 0%
CCN1CCc2nc3ccccc3c(C(=O)Nc3ccc(NC(C)=O)cc3)c2C1 | 2 | -7 | 0 | -6 | -4% | 1%
COc1ccc(C(=O)C[n+]2ccc(Cl)c3ccc(Cl)cc32)cc1 | x | x | x | x | x | 0%
Cc1cccc(-n2c(SCC(=O)Nc3ccc4c(c3)OCO4)nnc2-c2ccoc2C)c1 | 14 | -71* | -10 | -90* | -4% | -1%
O=C(CN1CCN(S(=O)(=O)c2ccc(Br)cc2)CC1)Nc1ccc(F)cc1 | 0 | -49 | -8 | 6 | -5% | 1%
CCCCCn1c(=O)[nH]c2cc(C(=O)O)ccc2c1=O | 1 | -6 | 10 | -4 | 4% | 22µM*
O=C(CCCOc1ccccc1)Nc1ccc(Cl)cn1 | u | -105* | -11 | 0 | 6% | x
COc1ccc(NC(=O)CN(c2ccccc2OC)S(C)(=O)=O)c(OC)c1 | x | x | x | x | x | -1%
FC(F)(F)c1cc(-c2ccco2)nc(-n2nc(C(F)(F)F)cc2C2CC2)n1 | 12 | -143* | -3 | -8 | 8% | 28µM*
C/C(=N\NC(=O)CSc1nc2ccccc2o1)c1cccc(O)c1 | -2 | -116* | 23 | 5 | 2% | -1%
CCn1nc(C)c(CN2CCC(C(=O)Nc3cccc(-c4cccc(Cl)c4)c3)CC2)c1C | 2 | -95* | 7 | -94* | 2% | 3%
CCOC(=O)c1cn(CC)c2cc(N3CCCCC3)c(F)cc2c1=O | x | 0 | x | -26 | x | -10%
CCOc1ccccc1CNC(=O)c1cnc2sc(N(CC)CC)nn2c1=O | x | x | x | x | x | 8.9µM*
CCN(CC)C1=N/C(=C\c2ccco2)C(=O)N1c1ccccc1 | -3 | 2 | -3 | -82* | -2% | -4%
SMILES | TRPV1 ag | KCNH2 3.1 block | TRPV1 PAM | KCNH2 WT inh | p53 reactivation | ClpP mod
CC(=O)c1cccc(NC(=S)NCCc2ccc(Cl)cc2)c1 | 85* | -5 | 5 | -2 | -2% | -12%
Cc1ccc(C(C)NC(=S)NCc2ccc(F)cc2)cc1C (stereo not drawn) | 80* | 9 | 1 | -5 | -8% | 1%
Cc1cc(C(=O)CSc2nc(N)cc(=O)[nH]2)c(C)n1-c1ccc(OC(F)F)cc1 | 3 | -10 | -9 | -1 | -3% | 32µM*
N#C/C(=N\Nc1c(Cl)cccc1Cl)C(=O)NN | -4 | -1 | 10 | -6 | 23% | 16µM*
CCc1ccc(CNC(=O)C2CCCN(S(=O)(=O)c3ccc4c(ccn4C)c3)C2)cc1 (stereo not drawn) | x | x | x | x | x | -24%
COc1cc(OC)c(/C=C/c2ccc3ccccc3[n+]2C)c(OC)c1 | x | x | x | x | x | 0%
Cn1ncc2c(NCc3ccco3)ncnc21 | x | x | x | x | x | -2%
COc1ccc(NC(=O)Nc2cc3oc4ccccc4c3cc2OC)cc1 | -4 | -6 | 18 | 9 | -4% | -22%
Cc1nc(N2CCC(C)CC2)c2oc3ccccc3c2n1 | 22 | 0 | -5 | -17 | 5% | -19%
O=C(COC(=O)c1cc(Br)ccc1Cl)NC(=O)NCc1ccccc1 | 4 | 9 | -2 | 8 | -3% | x
Cc1ccc(C)c(S(=O)(=O)c2c[nH]c(=S)[nH]c2=O)c1 | -3 | -82* | 4 | -30 | -8% | -1%
Cc1ccc(NC(=O)c2ccccc2-c2ccccc2C(=O)O)cc1 | -4 | 9 | -3 | -2 | -9% | -1%
COc1cccc(CNC(=O)CCC(=O)N2CC(C)Sc3ccccc32)c1 (stereo not drawn) | x | x | x | x | x | -1%
COc1ccc(NC(=O)c2sc3ncnc(N4CCN(c5ccccn5)CC4)c3c2C)cc1Cl | 0 | -114* | 9 | -118* | -4% | -15%
Cn1c(O)c(N=NC(=O)CNC(=O)/C=C/c2ccccc2)c2ccccc21 | -10 | -184* | 10 | 6 | -2% | 1%
CCc1ccc(-c2cc3c(=O)n(CC(=O)NCCCN4CCC(Cc5ccccc5)CC4)nc(C)n3n2)cc1 | 0 | -91* | u | -45 | 9% | -2%
Cc1cc(=O)oc2cc(OCC(=O)NCc3ccccn3)ccc12 | -6 | 5 | 14 | -3 | 3% | 25µM*
COCCNc1nc(-c2cc(F)ccc2C)c2sc(-c3ccccc3)cc2n1 | x | x | x | x | x | 5%
O=C(CN1CCCC1)Nc1c2c(nc3ccccc13)N(Cc1ccccc1)CC2 | 2 | -6 | 5 | 61 | -5% | 14µM*
CN(C)c1oc(-c2ccc(OCc3ccccc3)cc2)nc1C#N | 2 | 3 | 6 | 3 | u | 13µM*
O=C(Nc1ccccn1)c1ccc2ccccc2n1 | 0 | 16 | 8 | -2 | 45µM* | 3%
Cc1ccc(N2C(=O)CC(Cc3ccc(Cl)cc3)C2=O)cc1 (stereo not drawn) | 5 | -4 | -29 | 6 | x | 7.1µM*
